Bioassay records (PubChem)
Compounds with a hit are over-represented: about 11% of the library has one in this group of screens.
NIH3T3 tox = Cytotoxic Profiling in NIH 3T3 Cell Line of Diverse Libraries Using Quantitative High-Throughput Screening. Potency, µM (doses to about 96.7 µM), inactives show at the highest dose activity change, negative = cytotoxicity, usual class: inhibitors. 94,000 compounds, 4.3% hits. NIH 3T3 viability, CellTiter-Glo ATP luminescence, 48-72 h; also: nearly all actives have a fitted effect of over 55% in size
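ATP-dependent luminescence (CellTiter-Glo) served as the viability signal for NIH 3T3 cells treated with compound for 48 or 72 hr at 37 °C.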
HEK cytotox = Cytotoxic Profiling in HEK 293 Cell Line of Diverse Libraries Using Quantitative High-Throughput Screening; HEK 293 viability, ATP luminescence (CellTiter-Glo), 48-72 h; Potency, µM (highest dose often 115 µM), for the others: at the highest dose activity change, negative = cytotoxicity, most hits filed as inhibitors; 94,000 compounds, 6.6% hits; also: nearly all actives have a fitted effect of over 60% in size
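250 HEK 293 cells/well; compound by pintool; incubated 48 or 72 hr at 37 degree Celsius; CellTiter-Glo added, 10 min RT, luminescence imaged.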
NPR1 antag = Natriuretic polypeptide receptor (hNpr1) antagonism - Primary qHTS; HEK293 hNpr1 GloSensor cGMP, ANP-stimulated luminescence; Potency, µM (highest dose often 46.3 µM), for inactives: top-dose activity change, negative = inhibition, most hits filed as inhibitors; 76,000 compounds, 1.6% hits; AID 1347048, 2019; calls by dose curve; also: nearly all actives have a fitted effect of over 60% in size
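HEK293 cells stably expressing human Npr1 and cGMP GloSensor pGS-40F, loaded 2 h with 2% GloSensor reagent, given compound 30 min at room temperature. Luminescence read before and 20 min after 0.1 nM hNppA.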
FLuc inh = Firefly luciferase inhibition profiling of diverse chemical library using quantitative high-throughput screening; Luciferin 4-monooxygenase (Photinus pyralis), P08659; purified P. pyralis luciferase, luminescence, biochemical; Potency, µM (titrated, usually from 115 µM), actives largely listed as inhibitors; 76,000 compounds, 2.5% hits; AID 1347043, 2019; also: nearly all actives have a fitted effect of over 65% in size
Target sequence (P08659 whole entry, looked up): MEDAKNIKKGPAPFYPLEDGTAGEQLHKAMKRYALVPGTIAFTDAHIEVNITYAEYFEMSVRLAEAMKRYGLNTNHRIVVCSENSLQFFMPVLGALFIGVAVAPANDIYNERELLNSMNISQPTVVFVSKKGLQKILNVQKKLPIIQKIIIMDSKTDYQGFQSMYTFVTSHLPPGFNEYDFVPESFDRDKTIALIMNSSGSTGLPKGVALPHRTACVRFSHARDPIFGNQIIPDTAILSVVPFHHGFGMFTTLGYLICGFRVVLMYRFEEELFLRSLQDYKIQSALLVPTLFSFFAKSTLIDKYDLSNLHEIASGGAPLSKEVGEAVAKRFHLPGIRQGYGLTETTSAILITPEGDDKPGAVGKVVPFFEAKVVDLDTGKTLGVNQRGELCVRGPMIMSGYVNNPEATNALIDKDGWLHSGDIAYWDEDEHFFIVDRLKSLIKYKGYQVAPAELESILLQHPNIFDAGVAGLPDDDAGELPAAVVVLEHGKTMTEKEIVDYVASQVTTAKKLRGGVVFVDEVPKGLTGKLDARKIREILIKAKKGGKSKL
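Luminescence read by CCD imager after adding enzyme (10nM final) to wells holding compound, titrated in qHTS. Substrates 10uM each D-luciferin and ATP; buffer 50mM Tris acetate pH 7.5, 10mM Mg acetate, Tween-20, BSA.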
* marks the source's active call; other numbers are inactive results; i = inactive; ? = inconclusive; . = no result shown; [ ] = dose if it differs, or a comment. Unless noted, calls follow the shape of the dose curve; as a rule, active = well fitted curve in the direction sought with a large enough effect; inconclusive = small, poorly fitted or top-dose-only effect, or another doubt; inactive = no such curve, though single readings can be large; an effect the other way counts as inactive or inconclusive. % is scaled to controls: 0 for no effect and ±100 for the full control effect; potency is read from the fitted curve at half-maximal effect.

SMILES | NIH3T3 tox | HEK cytotox | NPR1 antag | FLuc inh
NC(=O)c1cccnc1N1CCC(n2cc(-c3ccccc3Cl)nn2)CC1 | -24.0% | 79.4µM* | -9.1% | i
Cc1cc(=O)n(CC(=O)Nc2ccc(F)cc2)c(N2CCc3ccccc3C2)n1 | 39.8µM* | 39.8µM* | -23.4% | i
CC(C)c1noc(-c2ccn3c(CNC(=O)c4ccc(F)cc4Cl)nnc3c2)n1 | -10.9% | -3.7% | -18.8% | i
CCC(C)Oc1ccc(CNC(=O)c2cn(CCN)nn2)cc1 (stereo unspecified) | ? | 31.6µM* | 2.5% | i
CCOc1ccc(CC(=O)Nc2cccc(-c3nnc4n3CCCC4)c2)cc1 | ? | ? | 0.2% | i
Cc1ccc(CNC(=O)c2ccc3c(c2)CN(Cc2cc(F)c(F)c(F)c2)CCO3)cc1 | ? | 35.5µM* | -1.5% | i
Cc1noc(C)c1CN1CCC2(CC1)COCCN2C(=O)c1ccccc1 | ? | ? | 2.9%[70.6 µM] | i
O=C(Nc1cccc(Br)c1)c1cnc(-c2ccccc2)nc1-c1ccncc1 | ? | 39.8µM* | ? | i
Cc1ccc(CN2CC(C(=O)NCCc3noc(C4CC4)n3)CC2=O)cc1 (stereo unspecified) | -12.1% | -27.0% | . | .
COc1ccc(CN2Cc3[nH]cnc3C[C@H]2c2nc(-c3ccc(C)cc3)no2)cc1 | 79.4µM* | 100µM* | -21.9%[70.6 µM] | 39.8µM*
O=C(Nc1cccc(C(F)(F)F)c1)c1nc2c(o1)CCN(Cc1ccccc1)CC2 | ? | ? | 0.0%[70.6 µM] | i
CC1=C[C@@H](CNC2CCOCC2)[C@H](C(C)C)C[C@H]1Cc1nc2ccc(Cl)cc2[nH]1 | 100µM* | ? | -3.7%[70.6 µM] | i
O=C(NCc1ccc(F)cc1)c1cc(-c2cc(Cl)cc(Cl)c2)c2nncn2n1 | -20.5% | -8.6% | . | .
COc1cc(C(=O)N2c3ccccc3CC2c2nc(C(C)C)no2)cc(OC)c1OC (stereo unspecified) | -20.8% | -29.4% | . | .
c1ccc(-c2nc(-c3ccc(OC4CNC4)cc3)no2)cc1 | 15.8µM* | ? | ? | 3.98µM*
COC(=O)[C@@H]1Cc2c([nH]c3ccccc23)[C@H]2C[C@@H](NCCN3CCOCC3)C[C@@H](c3ccc(OC(F)(F)F)cc3)N21 | 22.4µM* | 25.1µM* | 4.6% | i
COc1ccc(-c2cc(C(=O)N3CCN(C)CC3)c3cnn(C)c3n2)cc1 | -11.5% | 3.3% | . | .
COc1ccc(C(=O)N2CCCN(c3cc(-c4ccc(F)cc4)[nH]n3)CC2)cc1 | ? | ? | ? | i
O=C(Cc1ccc(F)cc1)N1CCc2nc(-c3ccc(Cl)cc3)nc(-c3ccccc3)c2C1 | ? | 35.5µM* | 8.4% | i
Cc1ncc2n1C(=O)N(C1CCN(Cc3ccc(OC(F)(F)F)cc3)CC1)C2 | ? | 14.1µM* | ? | i
COc1ccc(-c2ccc(C(=O)NCCc3ccc(F)cc3)cc2)nn1 | -11.9% | -27.1% | . | .
COc1ccccc1NC(=O)Cn1c(=O)n(-c2ccc(F)cc2)c(=O)c2c1cc(C)n2C | 31.6µM* | 44.7µM* | -8.5% | i
CCOc1ccc(CN2C[C@@H]3C(=O)N(CCc4ccccc4)C(=O)[C@@H]3C2)cc1OC | -27.2% | ? | -20.7% | i
FC(F)(F)c1ccc(-c2noc([C@@H]3Cc4nc[nH]c4CN3CC3CCCCC3)n2)cc1 | 28.2µM* | 31.6µM* | -17.3%[70.6 µM] | i
COc1ccccc1C(=O)N1CCC2(CC1)OC(=O)N(Cc1csc(C)n1)C2(C)c1ccccc1 (stereo unspecified) | ? | -6.7% | -1.2% | i
SMILES | NIH3T3 tox | HEK cytotox | NPR1 antag | FLuc inh
N[C@H]1CO[C@H]2[C@@H]1OC[C@@H]2n1cc(-c2ccccn2)nn1 | ? | 126µM* | -4.4%[70.6 µM] | i
COc1ccc(-c2ccc3ncc(Nc4cccc(Cl)c4)n3n2)cn1 | ? | 44.7µM* | ? | i
Cc1c(-c2ccccc2F)[nH]c2ccc(CNC(=O)CCN3CCCC3=O)cc12 | -27.2% | ? | 0.1% | 28.2µM*
O=C(Nc1ccccc1)N1CCN(c2nccc(Nc3ccccc3F)n2)CC1 | 44.7µM* | ? | . | .
Cc1ccc(C2Cn3nnc(C(=O)N4CCC(C(=O)NC5CCCC5)CC4)c3CO2)cc1 (stereo unspecified) | i | 6.3% | 1.0% | 11.2µM*
Cc1noc(C)c1-c1cc2cc(C(C)C)oc2c(N(C)CCN(C)C)n1 | 25.1µM* | 35.5µM* | -1.8%[70.6 µM] | i
Cc1ccccc1-c1ccnc(-c2nnc(C)n2Cc2ccccc2)c1 | ? | 79.4µM* | -1.9%[70.6 µM] | i
COc1cccc(-c2ccc(C(=O)N3CCC(NC(=O)Nc4ccccc4)CC3)cc2)c1 | ? | 25.1µM* | . | .
O=C(c1ccccc1)N1CCC2(CC1)CCN(CCc1ccccc1)c1ccccc1O2 | ? | 39.8µM* | -5.7% | i
O=C(CCC1CCN(C(=O)c2ccccn2)CC1)N1CCC(Cc2ccccc2)CC1 | -37.2% | ? | -16.8% | i
O=C(Nc1ccc2oc(-c3ccccc3)nc2c1)C1CCN(c2cnn(Cc3ccccc3)c(=O)c2)C1 (stereo unspecified) | -1.4% | -3.7% | -1.7% | ?
COC(=O)[C@@H]1Cc2ncn(Cc3ccc(Cl)cc3)c2CN1C(=O)c1ccccc1 | -27.1%[174 µM] | 3.7%[172 µM] | 1.2%[70.6 µM] | i
CCCN1CCCCC12Cc1ccccc1CN(C(=O)CC)C2 (stereo unspecified) | ? | -30.2% | . | .
CCCn1ncnc1C(C)Nc1cc(C(C)C)nc2cc(C)nn12 (stereo unspecified) | 35.5µM* | ? | 4.0% | i
N#Cc1cccc(-c2ncc3c(n2)OCCN(Cc2ccc(F)cc2F)C3=O)c1 | i | ? | -26.5%[70.6 µM] | i
O=C(NCC(F)(F)F)C1CCCN1c1nccc(Nc2ccccc2F)n1 (stereo unspecified) | -20.3% | ? | . | .
CN1CC2(CCN(Cc3cn(C)c4ccccc34)CC2)CC1C(=O)N1CCOCC1 (stereo unspecified) | -24.6% | ? | -12.5% | i
Cc1cccc(OCC(=O)c2ccc3c(c2)N(CC(=O)N(C)Cc2ccccc2)C(=O)CO3)c1 | ? | 22.4µM* | -0.6% | i
Cc1ccc(CNC(=O)Cn2c(-c3ccccc3)nc(C)c(CCO)c2=O)cc1 | ? | 79.4µM* | -7.8% | i
COc1cccc(-c2noc(-c3nc(-c4ccc5c(c4)OCO5)no3)n2)c1OC | -16.0% | -3.9% | -9.2% | i
